# Bioassay records as filed in PubChem.
# pPAFAH inh: pPAFAH (human) enzyme inhibition; Q13093; recombinant pPAFAH, FP-rhodamine probe fluorescence polarization; inhibition, % at 3.39 µM; 330,000 tested, 1.5% active;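 active = inhibition above the mean inhibition across the screen plus 3 SD, cut at about 25% in these data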;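 also: inhibitors block binding of the rhodamine activity-based probe so polarization drops; 0% = enzyme with DMSO and 100% = wells lacking pPAFAH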
# PP5 inh: PP5 (human) phosphatase inhibition | purified PP5c, OMFP substrate fluorescence | AID 1987 | P53041 | 320,000 tested, 0.18% active | inhibition, % at 6.7 µM;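 active = inhibition above the campaign's mean inhibition across all tested compounds plus 3 SD, cut at about 9.5% in these data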;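 also: 0% = DMSO only and 100% = 100 µM cantharidin control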
# Target sequence (P53041 whole entry, looked up): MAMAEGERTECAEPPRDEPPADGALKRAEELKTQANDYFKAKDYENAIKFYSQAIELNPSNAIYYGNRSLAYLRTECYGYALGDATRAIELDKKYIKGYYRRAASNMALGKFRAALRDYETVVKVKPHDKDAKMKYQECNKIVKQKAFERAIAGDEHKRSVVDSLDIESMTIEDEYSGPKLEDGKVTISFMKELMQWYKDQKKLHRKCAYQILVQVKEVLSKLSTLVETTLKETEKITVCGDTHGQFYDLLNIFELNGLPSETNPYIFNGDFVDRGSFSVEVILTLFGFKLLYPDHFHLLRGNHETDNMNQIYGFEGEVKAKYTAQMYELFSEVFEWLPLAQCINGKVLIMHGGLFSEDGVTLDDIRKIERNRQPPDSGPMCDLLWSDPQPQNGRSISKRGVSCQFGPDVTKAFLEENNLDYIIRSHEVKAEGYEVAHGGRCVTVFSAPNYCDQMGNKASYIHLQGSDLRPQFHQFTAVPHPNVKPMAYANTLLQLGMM
# PP1 inh: blocks human PP1-alpha phosphatase, a PP5 counter-screen; inhibition, % at 6.7 µM; 320,000 tested, 0.9% active; purified PP1alpha, OMFP fluorescence; P62136; AID 2235;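 active = inhibition above the mean inhibition of all tested compounds plus 3 SD, computed separately for each screening campaign, cut at about 15% in these data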
# PAFAH1B2 inh: blocks human PAF acetylhydrolase 1b catalytic subunit 2. recombinant PAFAH1B2, FP-rhodamine activity probe, fluorescence polarization. AID 492953. P68402. inhibition, % at 3.39 µM. 340,000 tested, 1.2% active;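 active = inhibition above the mean of all tested compounds plus 3 SD, cut at about 24% in these data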;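 also: 0% = enzyme with DMSO and 100% = wells lacking PAFAH1B2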
# PAFAH1B3 FP inh: inhibitors of human PAFAH1B3. Q15102. recombinant PAFAH1B3, FP-rhodamine probe, fluorescence polarization. inhibition, % at 3.39 µM. 340,000 tested, 0.28% active;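 active = inhibition above the screen-wide average of all tested compounds plus 3 SD, cut at about 25% in these data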;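 also: 0% = enzyme with DMSO only and 100% = wells lacking PAFAH1B3 protein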
# PAFAH2 FP inh: PAFAH2 (human) inhibition; Q99487; inhibition, % at 3.39 µM; recombinant PAFAH2, FP-rhodamine activity probe, fluorescence polarization; 340,000 tested, 0.99% active;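 active = inhibition above the mean over all tested compounds plus 3 SD, cut at about 30% in these data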;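 also: inhibitors block probe labeling of enzyme so polarization drops; 0% = enzyme with DMSO and 100% = wells lacking PAFAH2 protein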
# PAFAH2 FP conf: confirmation of human PAFAH2 inhibitors | 2,300 tested, 65% active | inhibition, % at 3.39 µM | shares compounds with PAFAH2 FP inh | recombinant PAFAH2, FP-rhodamine activity probe, fluorescence polarization;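 active = mean inhibition over three repeats above a set limit taken from the earlier primary screen, cut at about 30% in these data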;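 also: inhibitor blocks binding of rhodamine activity probe so polarization falls; 0% = enzyme with DMSO and 100% = wells lacking PAFAH2 protein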
# The depositor's hits bear a star; x = no result given. Most compounds without a hit are left out; they make up all but 3.4% or so of the library.
SMILES,pPAFAH inh,PP5 inh,PP1 inh,PAFAH1B2 inh,PAFAH1B3 FP inh,PAFAH2 FP inh,PAFAH2 FP conf
O=C(c1ccccc1)c1n[nH]c(-c2ccccc2)cc1=O,5,0,-4,1,6,7,x
CCOc1ccc(C(=O)OCC(=O)NCc2ccccc2)cc1OCC,1,1,-2,2,9,72*,66*
COc1ccc(C/C(N)=N/OC(=O)c2ccc(Cl)cc2)cc1,5,4,-3,5,5,51*,39*
CCc1ccc2oc(C(=O)NCC(c3ccc(OC)cc3)N3CCCCC3)c(C)c2c1 (stereo unspecified),3,3,5,5,8,4,x
COc1ccc(C(=O)Oc2c(CN3CCOCC3)cc(Cl)c3cccnc23)cc1,4,2,-4,-1,10,2,x
O=C(COC(=O)C1CC2C=CC1C2)Nc1cccc(S(=O)(=O)N2CCCCCC2)c1 (stereo unspecified),16,3,3,3,12,36*,24
O=C(O)Cn1nnc(-c2ccc(OCc3ccccc3)cc2)n1,3,1,3,18,3,3,x
CN(C)S(=O)(=O)c1ccc(C(=O)N2CCN(S(=O)(=O)c3cccs3)CC2)cc1,2,0,-1,4,-4,42*,39*
O=C1CCC/C=C/C[C@H](CC(=O)N(CCO)Cc2ccccc2)C(=O)N[C@@H](Cc2ccccc2)CO1,2,x,x,5,-7,45*,29
O=C(NCC(c1ccco1)N1CCCCC1)c1cccc(S(=O)(=O)Nc2ccc(F)cc2)c1 (stereo unspecified),x,x,x,17,8,6,x
Oc1ccc(C=NNC(=S)Nc2cccnc2)nc1,x,x,x,5,14,3,x
N#Cc1ccc(NC(=O)COC(=O)c2cccnc2Cl)cc1,8,x,x,6,0,43*,36*
O=C(OCCN=C1NS(=O)(=O)c2ccccc21)c1cccs1,4,-2,-4,5,10,38*,11
O=C(O)c1ccc(NNC(=S)Nc2cc(C(F)(F)F)ccc2Cl)cc1,13,3,-1,3,-4,3,x
Cc1cc(C)c(NC(=O)COC(=O)C2CCC2)c(Cl)c1,3,1,2,-6,-1,5,x
O=C(COC(=O)/C=C/c1cccs1)Nc1ccc2ccccc2c1,6,3,-5,4,-2,56*,51*
CCCCOc1ccc2c(c1)C(=O)c1cc(O)ccc1-2,11,4,2,12,16,11,x
CCOc1ccccc1NC(=O)Cn1c(=O)sc2ccccc21,0,-2,-6,2,-2,3,x
COc1ccc2nc(-n3c(O)c(C4=c5ccccc5=NC4=O)[nH]c3=S)sc2c1,21,3,15*,15,18,60*,40*
Cc1csc2nc(O)c(C(=O)NCCC3=CCCCC3)c(=O)n12,0,-1,15,5,-3,0,x
COc1ccc(NC(=O)CN(Cc2ccco2)Cc2ccco2)cc1S(=O)(=O)N1CCCCC1,2,2,1,-1,-1,-2,x
Cc1cc(C)cc(C(=O)OCC(=O)NC2CCCC2)c1,2,1,2,-1,2,43*,23
O=C(COc1ccc([N+](=O)[O-])cc1Cl)N1CCc2ccccc21,10,x,x,4,10,-1,x
COc1cc(/C=N/NC(=O)CSc2ccccn2)ccc1O,1,-2,-2,-2,-3,3,x
O=C(COC(=O)C1CC1)Nc1ccc(Cl)cn1,4,2,-2,5,1,31*,27
COCCn1c(Cc2ccccc2)nnc1SCC(=O)N1CCCC1=O,-1,-1,0,3,1,5,x
Cc1ccc(Cl)c(NC(=O)COC(=O)C2CCC2)c1Cl,19,3,-9,0,1,7,x
CC1=NOC(=O)/C1=C\c1ccc(-c2ccccc2Br)o1,x,x,x,24,20,44*,25
COc1cc2cc3c(N)c(C(=O)NCc4ccco4)sc3nc2cc1OC,24,3,1,-2,9,0,x
